In the supplement of paper PMC10849652:
Targets with a hit are over-represented here; the source holds about 8,800 in all. About 0.5% of all pairs of compound and target were hits. Unmarked numbers belong to inactive results.

How the values were obtained:
Test in all cases: log2 fold change, soluble protein after heating vs DMSO (PISA); higher = thermal stabilisation; K562 lysate, 10 uM; active = over 0.2 and 3.5 SD of the protein, either way, in both replicates (recomputed)
vemurafenib = compound: CCCS(=O)(=O)Nc1ccc(F)c(C(=O)c2c[nH]c3ncc(-c4ccc(Cl)cc4)cc23)c1F [vemurafenib]
Outline: (§1)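 Soluble protein was defined as the supernatant remaining after 21,000xg for 90 min, following pooling of heated aliquots and adjustment to 0.5% NP-40 at 4°C. Before that, crude K562 extract at 1 mg/mL protein in PBS pH 7.4 with 1 mM MgCl2 was treated with 10 μM compound for 30 min and heated for 3 min across 48°C-58°C. Quantification used TMTpro 16plex LC-MS/MS with channel sums equalised, and values are log-two fold changes in thermal stability relative to solvent controls from duplicates.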

[1] = compound: CCCS(=O)(=O)Nc1ccc(F)c(C(=O)c2c[nH]c3ncc(Cl)cc23)c1F
Outline: as §1

barasertib = compound: CCN(CCCOc1ccc2c(Nc3cc(CC(=O)Nc4cccc(F)c4)[nH]n3)ncnc2c1)CCOP(=O)(O)O [barasertib]
Outline: as §1

[2] = compound: CC[C@@H]1C(=O)N(C)c2cnc(Nc3ccc(C(=O)NC4CCN(C)CC4)cc3OC)nc2N1C1CCCC1
Outline: as §1

volasertib = compound: CC[C@@H]1C(=O)N(C)c2cnc(Nc3ccc(C(=O)N[C@H]4CC[C@H](N5CCN(CC6CC6)CC5)CC4)cc3OC)nc2N1C(C)C [volasertib]
Outline: as §1

[3] = compound: CCn1c(C(=O)N(C2CC2)C2CC2)cc2c3c(ncn3C)c(Nc3cc(C)n(C)n3)nc21
Outline: as §1

[4] = compound: CCn1cc(-c2ccnc3[nH]c(-c4cccc(CN(C)C)c4)cc23)c(-c2ccc(NC(=O)N(C)C)cc2)n1
Outline: as §1

[5] = compound: CN1CCC(CNc2ccc3ncc(-c4cccc(OC(F)(F)F)c4)n3n2)CC1
Outline: as §1

saracatinib = compound: CN1CCN(CCOc2cc(OC3CCOCC3)c3c(Nc4c(Cl)ccc5c4OCO5)ncnc3c2)CC1 [saracatinib]
Outline: as §1

sotrastaurin = compound: CN1CCN(c2nc(C3=C(c4c[nH]c5ccccc45)C(=O)NC3=O)c3ccccc3n2)CC1 [sotrastaurin]
Outline: as §1

alvocidib = compound: CN1CC[C@H](c2c(O)cc(O)c3c(=O)cc(-c4ccccc4Cl)oc23)[C@H](O)C1 [alvocidib]
Outline: as §1

Tubastatin A = compound: CN1CCc2c(c3ccccc3n2Cc2ccc(C(=O)NO)cc2)C1 [Tubastatin A]
Outline: as §1

[6] = compound: CNC(=O)C1=CC=CC=C1NC2=NC(=NC=C2Cl)NC3=C(C=C(C=C3)N4CCOCC4)OC
Outline: as §1

defactinib = compound: CNC(=O)c1ccc(Nc2ncc(C(F)(F)F)c(NCc3nccnc3N(C)S(C)(=O)=O)n2)cc1 [defactinib]
Outline: as §1

[7] = compound: CNc1nc(-c2ccc3c(N)n[nH]c3c2)cc(N2C[C@@H](C(=O)NC3CCCCC3)CC[C@H]2C)n1
Outline: as §1

encorafenib = compound: COC(=O)N[C@@H](C)CNc1nccc(-c2cn(C(C)C)nc2-c2cc(Cl)cc(NS(C)(=O)=O)c2F)n1 [encorafenib]
Outline: as §1

[8] = compound: COC(=O)[C@H](CCSC)NC(=O)C1=C(C=C(C=C1)NC[C@H](CS)N)C2=CC=CC=C2
Outline: as §1

alisertib = compound: COc1cc(Nc2ncc3c(n2)-c2ccc(Cl)cc2C(c2c(F)cccc2OC)=NC3)ccc1C(=O)O [alisertib]
Outline: as §1

[9] = compound: COc1cc2nc(-c3cc(F)ccc3O)nc(N[C@@H]3CNC[C@H]3C(C)(C)O)c2cc1OC
Outline: as §1

gefitinib = compound: COc1cc2ncnc(Nc3ccc(F)c(Cl)c3)c2cc1OCCCN1CCOCC1 [gefitinib]
Outline: as §1

UniProt Q8N0Z6, sequence (Q8N0Z6 whole entry, looked up): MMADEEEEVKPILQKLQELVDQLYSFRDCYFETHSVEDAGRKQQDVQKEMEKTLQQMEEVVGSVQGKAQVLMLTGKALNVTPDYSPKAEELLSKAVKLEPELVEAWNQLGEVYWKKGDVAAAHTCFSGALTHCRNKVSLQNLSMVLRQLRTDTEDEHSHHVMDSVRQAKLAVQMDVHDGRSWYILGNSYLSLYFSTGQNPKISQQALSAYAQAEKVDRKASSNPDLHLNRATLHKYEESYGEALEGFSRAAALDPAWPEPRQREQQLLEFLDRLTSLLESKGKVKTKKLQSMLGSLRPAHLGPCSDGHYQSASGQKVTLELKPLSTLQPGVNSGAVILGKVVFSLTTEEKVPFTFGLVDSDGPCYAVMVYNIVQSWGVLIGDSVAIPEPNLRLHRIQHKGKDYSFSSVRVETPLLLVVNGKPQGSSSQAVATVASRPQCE
UniProt Q14669, sequence (Q14669 whole entry, looked up): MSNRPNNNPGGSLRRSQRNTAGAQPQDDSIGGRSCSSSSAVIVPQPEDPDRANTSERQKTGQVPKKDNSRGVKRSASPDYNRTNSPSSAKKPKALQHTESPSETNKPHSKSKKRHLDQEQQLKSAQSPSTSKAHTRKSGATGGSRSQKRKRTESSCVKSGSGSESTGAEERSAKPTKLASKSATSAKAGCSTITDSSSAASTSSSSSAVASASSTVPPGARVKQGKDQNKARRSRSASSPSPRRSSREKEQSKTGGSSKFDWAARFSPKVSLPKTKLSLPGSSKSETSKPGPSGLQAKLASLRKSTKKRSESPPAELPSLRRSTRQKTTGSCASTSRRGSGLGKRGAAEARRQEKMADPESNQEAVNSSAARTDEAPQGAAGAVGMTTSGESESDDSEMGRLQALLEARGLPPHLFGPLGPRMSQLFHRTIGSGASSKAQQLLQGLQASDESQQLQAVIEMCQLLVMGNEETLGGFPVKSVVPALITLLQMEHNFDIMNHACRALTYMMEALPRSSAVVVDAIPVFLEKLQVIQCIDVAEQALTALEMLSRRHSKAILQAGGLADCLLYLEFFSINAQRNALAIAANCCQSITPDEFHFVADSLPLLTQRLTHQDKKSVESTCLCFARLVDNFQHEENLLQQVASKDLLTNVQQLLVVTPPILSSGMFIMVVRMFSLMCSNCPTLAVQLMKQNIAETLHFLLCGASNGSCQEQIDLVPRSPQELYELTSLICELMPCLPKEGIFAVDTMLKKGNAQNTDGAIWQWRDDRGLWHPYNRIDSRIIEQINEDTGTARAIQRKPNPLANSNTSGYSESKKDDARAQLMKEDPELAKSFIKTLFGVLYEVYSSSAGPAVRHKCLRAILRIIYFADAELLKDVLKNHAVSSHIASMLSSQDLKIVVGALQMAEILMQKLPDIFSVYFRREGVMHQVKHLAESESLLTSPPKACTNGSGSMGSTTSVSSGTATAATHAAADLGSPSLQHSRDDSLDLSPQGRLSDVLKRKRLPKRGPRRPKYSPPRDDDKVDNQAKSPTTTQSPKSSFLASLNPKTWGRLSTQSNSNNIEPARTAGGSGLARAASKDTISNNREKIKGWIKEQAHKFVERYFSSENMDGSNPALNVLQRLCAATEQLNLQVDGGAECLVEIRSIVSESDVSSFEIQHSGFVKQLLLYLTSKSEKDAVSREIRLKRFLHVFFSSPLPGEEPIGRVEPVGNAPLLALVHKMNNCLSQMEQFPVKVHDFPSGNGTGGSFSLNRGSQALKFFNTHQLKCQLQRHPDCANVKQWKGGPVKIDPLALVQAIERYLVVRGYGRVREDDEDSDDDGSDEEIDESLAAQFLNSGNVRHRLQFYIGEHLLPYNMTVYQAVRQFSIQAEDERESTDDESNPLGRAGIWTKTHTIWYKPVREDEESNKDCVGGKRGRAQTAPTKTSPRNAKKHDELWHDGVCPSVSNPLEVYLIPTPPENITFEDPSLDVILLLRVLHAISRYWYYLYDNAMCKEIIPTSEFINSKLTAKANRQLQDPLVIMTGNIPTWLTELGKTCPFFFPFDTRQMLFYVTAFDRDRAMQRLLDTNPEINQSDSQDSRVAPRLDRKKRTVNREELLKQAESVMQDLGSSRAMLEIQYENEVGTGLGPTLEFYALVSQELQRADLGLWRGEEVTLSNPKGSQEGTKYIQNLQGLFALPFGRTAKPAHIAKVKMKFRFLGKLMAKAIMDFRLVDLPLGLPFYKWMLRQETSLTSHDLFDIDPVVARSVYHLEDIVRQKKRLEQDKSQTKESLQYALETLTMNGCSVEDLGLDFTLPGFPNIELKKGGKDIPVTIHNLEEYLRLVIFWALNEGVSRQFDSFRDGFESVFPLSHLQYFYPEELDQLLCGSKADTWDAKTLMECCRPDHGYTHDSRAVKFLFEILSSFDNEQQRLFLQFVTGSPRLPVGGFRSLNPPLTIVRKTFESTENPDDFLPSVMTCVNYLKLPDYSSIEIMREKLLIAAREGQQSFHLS
UniProt O75865, sequence (O75865 whole entry, looked up): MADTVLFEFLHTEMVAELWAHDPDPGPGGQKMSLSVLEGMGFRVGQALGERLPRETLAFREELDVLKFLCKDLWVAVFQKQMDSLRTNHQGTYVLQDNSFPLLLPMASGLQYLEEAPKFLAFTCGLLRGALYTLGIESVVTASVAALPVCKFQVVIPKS
UniProt Q9Y5L0, sequence (Q9Y5L0 whole entry, looked up): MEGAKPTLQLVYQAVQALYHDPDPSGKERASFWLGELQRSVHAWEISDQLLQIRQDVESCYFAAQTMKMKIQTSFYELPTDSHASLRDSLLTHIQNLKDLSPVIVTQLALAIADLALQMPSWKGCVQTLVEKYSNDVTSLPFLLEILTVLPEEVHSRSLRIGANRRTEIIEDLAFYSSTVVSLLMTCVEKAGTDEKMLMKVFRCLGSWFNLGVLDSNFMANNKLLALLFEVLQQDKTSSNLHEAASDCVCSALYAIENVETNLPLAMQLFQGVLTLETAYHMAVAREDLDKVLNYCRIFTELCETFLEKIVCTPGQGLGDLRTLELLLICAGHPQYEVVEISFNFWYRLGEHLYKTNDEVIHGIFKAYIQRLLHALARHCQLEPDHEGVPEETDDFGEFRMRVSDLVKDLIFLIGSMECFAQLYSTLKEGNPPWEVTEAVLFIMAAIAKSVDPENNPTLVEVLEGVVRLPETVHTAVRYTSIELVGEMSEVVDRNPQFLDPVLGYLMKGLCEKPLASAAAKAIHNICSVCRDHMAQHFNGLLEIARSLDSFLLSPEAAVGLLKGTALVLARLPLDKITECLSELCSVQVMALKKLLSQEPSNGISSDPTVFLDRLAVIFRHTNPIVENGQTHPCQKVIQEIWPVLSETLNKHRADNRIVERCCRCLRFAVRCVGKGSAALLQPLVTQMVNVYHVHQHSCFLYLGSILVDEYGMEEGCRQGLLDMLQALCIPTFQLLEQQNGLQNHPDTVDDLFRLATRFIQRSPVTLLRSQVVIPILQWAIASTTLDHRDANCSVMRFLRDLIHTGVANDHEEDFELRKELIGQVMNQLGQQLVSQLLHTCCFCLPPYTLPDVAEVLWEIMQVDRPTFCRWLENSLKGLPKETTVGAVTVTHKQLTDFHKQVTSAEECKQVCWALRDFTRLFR
UniProt P06753, sequence (P06753 whole entry, looked up): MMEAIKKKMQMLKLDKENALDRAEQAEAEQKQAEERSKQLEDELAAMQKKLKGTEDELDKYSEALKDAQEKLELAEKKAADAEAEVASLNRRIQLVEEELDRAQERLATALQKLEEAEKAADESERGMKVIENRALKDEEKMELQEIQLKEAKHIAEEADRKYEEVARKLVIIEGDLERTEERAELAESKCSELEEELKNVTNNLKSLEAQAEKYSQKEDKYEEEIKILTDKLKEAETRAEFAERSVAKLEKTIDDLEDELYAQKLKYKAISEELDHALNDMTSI
UniProt Q9UJT0, sequence (Q9UJT0 whole entry, looked up): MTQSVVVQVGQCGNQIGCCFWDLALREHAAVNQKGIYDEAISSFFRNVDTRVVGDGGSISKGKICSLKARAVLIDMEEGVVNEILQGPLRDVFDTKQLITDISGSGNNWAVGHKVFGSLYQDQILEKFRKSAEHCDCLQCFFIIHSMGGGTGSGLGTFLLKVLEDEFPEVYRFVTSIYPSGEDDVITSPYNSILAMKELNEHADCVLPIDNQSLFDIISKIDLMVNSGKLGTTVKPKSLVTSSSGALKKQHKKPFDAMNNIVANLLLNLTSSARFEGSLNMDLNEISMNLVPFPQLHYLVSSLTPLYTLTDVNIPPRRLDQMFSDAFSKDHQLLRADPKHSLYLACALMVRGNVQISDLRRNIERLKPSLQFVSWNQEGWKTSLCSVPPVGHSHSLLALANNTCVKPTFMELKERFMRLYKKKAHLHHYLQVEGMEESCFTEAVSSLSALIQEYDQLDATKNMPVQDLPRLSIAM
UniProt Q9Y5K5, sequence (Q9Y5K5 whole entry, looked up): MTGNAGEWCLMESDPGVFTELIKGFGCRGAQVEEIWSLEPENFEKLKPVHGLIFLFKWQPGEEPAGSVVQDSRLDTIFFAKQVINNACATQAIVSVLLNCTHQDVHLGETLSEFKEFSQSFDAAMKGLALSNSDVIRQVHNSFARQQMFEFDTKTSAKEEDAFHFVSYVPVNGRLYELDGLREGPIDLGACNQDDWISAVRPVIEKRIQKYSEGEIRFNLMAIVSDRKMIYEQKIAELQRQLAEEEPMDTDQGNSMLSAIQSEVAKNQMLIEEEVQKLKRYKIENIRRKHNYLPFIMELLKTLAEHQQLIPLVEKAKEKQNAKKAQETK
UniProt Q8NG68, sequence (Q8NG68 whole entry, looked up): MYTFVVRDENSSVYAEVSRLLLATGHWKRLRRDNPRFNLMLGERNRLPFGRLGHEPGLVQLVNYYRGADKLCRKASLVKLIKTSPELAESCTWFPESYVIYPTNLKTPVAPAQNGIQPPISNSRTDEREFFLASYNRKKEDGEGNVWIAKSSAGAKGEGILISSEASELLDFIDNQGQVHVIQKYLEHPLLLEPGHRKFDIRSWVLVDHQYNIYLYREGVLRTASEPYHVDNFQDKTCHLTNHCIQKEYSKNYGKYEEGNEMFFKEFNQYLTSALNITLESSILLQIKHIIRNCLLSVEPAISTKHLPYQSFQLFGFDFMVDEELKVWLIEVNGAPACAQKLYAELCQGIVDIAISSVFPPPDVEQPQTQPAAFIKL

| Target | log2 fold change (vemurafenib) | log2 fold change [1] | log2 fold change (barasertib) | log2 fold change [2] | log2 fold change (volasertib) | log2 fold change [3] | log2 fold change [4] | log2 fold change [5] | log2 fold change (saracatinib) | log2 fold change (sotrastaurin) | log2 fold change (alvocidib) | log2 fold change (Tubastatin A) | log2 fold change [6] | log2 fold change (defactinib) | log2 fold change [7] | log2 fold change (encorafenib) | log2 fold change [8] | log2 fold change (alisertib) | log2 fold change [9] | log2 fold change (gefitinib) |
| --- | --- | --- | --- | --- | --- | --- | --- | --- | --- | --- | --- | --- | --- | --- | --- | --- | --- | --- | --- | --- |
| TPM1 isoform 4 (UniProt P09493) | -0.049 | -0.012 | -0.036 | -0.018 | 0.033 | 0.013 | 0.106 | -0.149 | 0.031 | -0.012 | 0.017 | 0.073 | -0.013 | -0.031 | -0.12 | 0.02 | -0.088 | 0.035 | -0.012 | 0.008 |
| TPM3 (UniProt P06753) | -0.008 | 0.009 | -0.02 | 0.043 | 0.021 | 0.013 | 0.182 | -0.062 | -0.011 | -0.031 | 0.048 | 0.049 | -0.015 | 0.044 | -0.003 | -0.048 | -0.02 | -0.007 | 0 | 0.008 |
| TRAPPC6A isoform 2 (UniProt O75865) | -0.144 | 0.027 | -0.001 | -0.288 (active) | -0.035 | -0.072 | -0.228 | -0.096 | 0.001 | -0.042 | 0.059 | -0.006 | 0.011 | -0.026 | -0.017 | -0.142 | -0.027 | -0.052 | 0 | -0.043 |
| UCHL5 isoform 3 (UniProt Q9Y5K5) | 0.013 | 0.016 | -0.001 | -0.019 | -0.017 | 0.014 | 0.164 | -0.06 | -0.012 | -0.005 | -0.009 | -0.063 | 0.008 | -0.024 | -0.011 | -0.004 | 0.088 | -0.026 | -0.012 | -0.014 |
| TTC38 (UniProt Q5R3I4) | 0.035 | 0.03 | 0.102 | 0.004 | -0.001 | -0.047 | 0.189 | -0.181 | -0.026 | -0.027 | 0.121 | -0.013 | 0.004 | 0.001 | 0.034 | -0.045 | 0.013 | -0.046 | -0.018 | -0.069 |
| TRA2A (UniProt Q13595) | -0.197 | -0.033 | -0.194 | -0.037 | -0.052 | 0.073 | -0.023 | 0.07 | 0.074 | 0 | -0.007 | -0.079 | -0.033 | 0.171 | 0.031 | -0.017 | 0.068 | -0.188 | 0.017 | 0.118 |
| TRIP12 isoform 2 (UniProt Q14669) | 0.014 | 0.068 | 0.038 | -0.001 | -0.028 | 0.091 | -0.031 | 0.036 | -0.007 | 0.013 | 0.018 | -0.035 | 0.002 | 0.045 | -0.17 | 0.049 | -0.018 | 0.019 | -0.122 | 0.005 |
| TTL (UniProt Q8NG68) | -0.066 | 0.053 | 0 | -0.231 | -0.116 | 0.021 | 0.009 | -0.044 | -0.068 | 0.078 | 0.112 | -0.143 | 0.015 | -0.065 | 0.001 | 0.079 | 0.144 | -0.027 | 0.019 | 0.112 |
| TGFBRAP1 (UniProt Q8WUH2) | -0.031 | 0.02 | 0.031 | -0.069 | -0.062 | 0.049 | 0 | -0.075 | 0.005 | -0.001 | -0.026 | -0.153 | 0 | 0.005 | -0.012 | -0.015 | -0.174 | 0.011 | -0.025 | -0.025 |
| TTC27 (UniProt Q6P3X3) | 0.015 | 0.007 | 0.028 | -0.07 | -0.074 | 0.015 | -0.085 | -0.058 | 0.055 | 0.051 | 0.012 | -0.148 | -0.049 | 0.023 | -0.007 | 0.028 | 0.057 | 0.027 | 0.012 | 0.02 |
| UBAP2L isoform 5 (UniProt Q14157) | -0.002 | 0.025 | 0.013 | 0.023 | -0.006 | 0.013 | 0.028 | -0.01 | 0.03 | -0.002 | 0.019 | 0.008 | 0.007 | 0.016 | 0.038 | 0.041 | -0.002 | 0.027 | 0.022 | -0.031 |
| TNPO3 (UniProt Q9Y5L0) | 0.024 | 0.003 | 0.019 | 0.009 | -0.008 | 0.008 | 0.005 | 0.023 | -0.001 | -0.004 | 0.003 | -0.04 | 0 | -0.007 | -0.007 | 0 | -0.108 | -0.001 | 0.023 | -0.018 |
| TUBE1 (UniProt Q9UJT0) | 0.036 | 0.012 | 0.03 | 0.112 | -0.005 | 0.028 | 0.257 | -0.082 | 0.089 | 0.043 | 0.06 | -0.001 | 0.062 | 0.107 | -0.027 | 0.036 | -0.108 | 0.052 | -0.009 | -0.005 |
| TTC5 (UniProt Q8N0Z6) | 0.016 | 0.017 | -0.014 | -0.03 | -0.014 | 0.018 | -0.111 | 0.054 | 0.005 | 0.007 | -0.006 | -0.092 | -0.017 | -0.017 | -0.02 | -0.021 | 0.057 | -0.036 | -0.01 | 0.091 |
| TUBB4A (UniProt M0QYM7) | 0.019 | -0.099 | 0.315 | -0.193 | -0.069 | -0.053 | -0.772 | 0.448 |  | 0.111 | -0.158 | -0.007 | -0.109 | -0.115 |  | 0.009 | 0.053 | -0.025 | 0.042 | -0.076 |
| TPM3 isoform 3 (UniProt P06753) | -0.082 | 0.011 |  | -0.187 | 0.036 | 0.029 | -0.493 | 0.184 | 0.009 | 0.028 | -0.202 | -0.049 | 0.028 | 0.074 | -0.137 | -0.014 | -0.039 |  | -0.001 |  |
